Results filed as inconclusive are left out. Active and inactive are the calls of the source. Calls come from the whole dose curve; as a rule, active = well fitted curve in the direction sought with a large enough effect; inconclusive = small, poorly fitted or top-dose-only effect, or effect the other way, or another doubt; inactive = no such curve, though single readings can be large or run the other way.
Target: Transient receptor potential cation channel subfamily V member 1 (Homo sapiens) (UniProt Q8NER1)
Test: HTS Assay for Compounds that Act as Enhancers of the Vanilloid Receptor 1 (AID 488979)
Conditions: TRPV1-expressing cells, enhancer of channel activity; series mostly up to 41.7 µM
From the text: The transient receptor potential ion channel, family V, number 1, (TRPV1) is one of the most important molecular transducers of painful stimuli and a potential target for analgesic drug development. Although recent clinical trials with orthosteric antagonists have not produced a successful drug because of a hyperthermia side effect and their tendency to block thermal noxious pain, this ion channel is undeniably well placed in the pain pathway, and the idea of blocking pain signals before they enter the CNS is an excellent concept and of proven efficacy when TRPV1 agonists are used. We propose a new approach involving allosteric modulation to impose an activity-dependent constraint within the context of inflammation and tissue damage that would alter the responsiveness of the channel in a way that an orthosteric vanilloid antagonist cannot achieve. We believe that the allosteric modulator approach has not been explored for this target.
The main goal of this proposal is to identify additional, new, potent allosteric modulators of TRPV1 that can be used to investigate TRPV1 function. Our recent report provides evidence of proof of concept, but the compounds are just at the edge of utility in terms of potency. […] The question of whether they can be used as analgesic agents is complex, but if suitable compounds are identified then testing for analgesic properties will be conducted.
Upon TRPV1 activation in TRPV1 cells, the channel opens and extracellular cations flow through the channel into the cytosol. A calcium binding dye (Fluo-8) becomes fluorescent when bound to calcium. This dye is pre-loaded into cells and is used as a marker for calcium influx.
The amount of accumulated calcium is precisely quantified using the FDSS kinetic reader and the calcium dye.
For the HTS assay, freshly prepared cells are plated at a density of 2000/well in 3 ul medium in 1536-well plates and cultured overnight at 35.5C. Cells will be loaded with 1 ul of the homogeneous calcium dye (ABD Bioquest) at room temperature for 40 to 90 minutes. Plates will be loaded into the FDSS kinetic reader and a 1 sec / cycle for 10 second baseline signal will be measured. Compound library will then be added with a pintool at 23 nl and measured kinetically for 3 minutes. This portion of the read is considered the agonist portion of the screen. Following the 3 minutes of incubation, an on board pipettor will deliver 1 ul of capsaicin for a final concentration equal to the EC20. Signal will be measured kinetically for an additional 2 minutes. This portion of the read is considered the allosteric enhancer portion of the screen.
The FDSS reader has a standard filter set capable of measuring calcium bound Fluo-8 (ex=480 and em=520 nm).

Sequence of Transient receptor potential cation channel subfamily V member 1 (Homo sapiens) (Q8NER1 whole entry, looked up): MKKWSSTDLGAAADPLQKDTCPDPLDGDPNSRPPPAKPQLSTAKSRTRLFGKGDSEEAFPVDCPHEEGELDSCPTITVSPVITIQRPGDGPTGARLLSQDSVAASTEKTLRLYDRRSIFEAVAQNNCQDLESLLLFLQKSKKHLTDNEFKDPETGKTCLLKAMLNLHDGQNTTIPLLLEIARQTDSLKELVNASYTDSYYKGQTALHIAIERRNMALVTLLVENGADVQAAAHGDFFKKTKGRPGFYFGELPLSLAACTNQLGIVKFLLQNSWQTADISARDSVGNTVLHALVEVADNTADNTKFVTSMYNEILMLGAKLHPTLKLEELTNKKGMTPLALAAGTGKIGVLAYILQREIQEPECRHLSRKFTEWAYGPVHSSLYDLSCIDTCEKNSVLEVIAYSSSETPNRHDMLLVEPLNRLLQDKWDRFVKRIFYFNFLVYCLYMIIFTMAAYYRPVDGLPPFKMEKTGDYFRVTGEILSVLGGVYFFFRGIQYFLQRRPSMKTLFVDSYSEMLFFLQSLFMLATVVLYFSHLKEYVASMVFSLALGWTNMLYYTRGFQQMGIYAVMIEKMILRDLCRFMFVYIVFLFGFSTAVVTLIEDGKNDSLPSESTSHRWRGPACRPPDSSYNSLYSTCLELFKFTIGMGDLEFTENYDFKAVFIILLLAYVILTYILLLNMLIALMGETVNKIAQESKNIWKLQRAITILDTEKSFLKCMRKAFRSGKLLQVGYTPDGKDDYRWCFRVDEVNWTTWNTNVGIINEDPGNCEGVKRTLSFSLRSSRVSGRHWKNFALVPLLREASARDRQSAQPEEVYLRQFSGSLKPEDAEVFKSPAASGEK

Compound | outcome
Nc1ccc(CCN2CCN(c3cccc(C(F)(F)F)c3)CC2)cc1 | inactive
NC(CCCCCP(=O)(O)O)C(=O)O (stereo not given) | inactive
CCOC(=O)c1ncn2c1[C@@H]1CCCN1C(=O)c1cc(OC)ccc1-2 | inactive
CC(C)(C)c1o[nH]c(=O)c1CC(N)C(=O)O (stereo not given) | inactive
N[C@@H](CCl)C(=O)O | inactive
CC(=O)NBr | inactive
CC(N)Cc1c[nH]c2ccc(O)cc12 (stereo not given) | inactive
NCCc1ccc(S(=O)(=O)F)cc1 | inactive
C=CCN1C[C@@H](C)N([C@H](c2ccc(C(=O)N(CC)CC)cc2)c2cccc(OC)c2)C[C@@H]1C | inactive
NCC(O)c1cc(O)c(O)cc1F (stereo not given) | inactive
CN1CCc2cccc(Cl)c2CC1 | inactive
N[C@@]1(C(=O)O)CC[C@@H](C(=O)O)C1 | inactive
O=C1C=CC(=O)C=C1 | inactive
O=C(O)c1cc[c]([Hg][Cl])cc1 | inactive
C#CCN[C@H](C)Cc1ccccc1 | inactive
O=S1(=O)N(CCN2CC=C(c3c[nH]c4cc(F)ccc34)CC2)c2cccc3c2N1CCC3 | inactive
CC(=O)c1c(O)c(C)c(O)c(Cc2c(O)c3c(c(C(=O)/C=C/c4ccccc4)c2O)OC(C)(C)C=C3)c1O | inactive
OC1CCCCC1N1CCC(c2ccccc2)CC1 (stereo not given) | inactive
c1ccc2c(c1)[I+]c1ccccc1-2 | inactive
CC1(C(=O)O)C2CCC(O2)C1(C)C(=O)O (stereo not given) | inactive

Compound | outcome
CN(N=O)c1cc(O)ccc1O | inactive
NNC(N)=O | inactive
CCCN(CCC)[C@@H]1CCc2cccc(O)c2C1 | inactive
C[Se]C[C@H](N)C(=O)O | inactive
O=C1CC[C@@]2(O)C3Cc4ccc(O)c5c4C2(CCN3CC2CC2)[C@H]1O5 (stereo not given in full) | inactive
O=[N+]([O-])c1ccc2nc(N3CCNCC3)ccc2c1 | inactive
CCCn1c(C)c(C(=O)c2ccc3ccccc3c2)c2ccccc21 | inactive
Clc1ccc(N2CC3CCC(C2)N3)nn1 | inactive
C[N+](C)(C)CC#CCN1CCCC1=O | inactive
CO[C@H]1CC=C2CCN3CCC4=C(CC(=O)OC4)[C@]23C1 | inactive
COc1ccc2c(c1)/C(=C/c1cnc[nH]1)C(=O)N2 | inactive
CCCn1c(=O)c2[nH]c(C3CCCC3)nc2n(CCCOC(=O)c2ccc(S(=O)(=O)F)cc2)c1=O | inactive
CC(C)(C)c1cc(C=C(C#N)C#N)cc(C(C)(C)C)c1O | inactive
CCCCCCC(C)(C)c1ccc([C@@H]2C[C@H](O)CC[C@H]2CCCO)c(O)c1 | inactive
COC(=O)N1CCN(C(=O)Cc2ccc(Cl)c(Cl)c2)C(CN2CCCC2)C1 (stereo not given) | inactive
CCCN(CCC)CCc1c[nH]c2ccc(C(N)=O)cc12 | inactive
NCCc1c[nH]c2ccc(C(N)=O)cc12 | inactive
CCN(CC)c1ncnc2c1ncn2[C@@H]1O[C@H](COP(=O)(O)OP(=O)(O)C(Br)(Br)P(=O)(O)O)[C@@H](O)[C@H]1O | inactive
COc1ccc(CNC(=O)/C=C/c2ccc3[nH]cc(CCN(C)C)c3c2)cc1 | inactive
NC(=O)c1ccc(OCC(O)CN2CC=C(c3ccc(F)cc3)CC2)cc1 (stereo not given) | inactive
